# The whole screen tested about 310,000 compounds, of which about 14,000 (4.5%) showed an effect of 50% or more. The effect is printed as a negative number. This excerpt belongs to a sample that is enriched for strong results.
# Molecular target: human ether-à-go-go-related gene (hERG) potassium channel (human, UniProt Q12809)
# Experiment: primary screen, population patch clamp on CHO cells stably expressing hERG; higher = less effect of the substance
# 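Note: peak tail current of the secondary pulse compared with the same well before compound.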
# Sequence of human ether-à-go-go-related gene (hERG) potassium channel (Q12809 whole entry, looked up): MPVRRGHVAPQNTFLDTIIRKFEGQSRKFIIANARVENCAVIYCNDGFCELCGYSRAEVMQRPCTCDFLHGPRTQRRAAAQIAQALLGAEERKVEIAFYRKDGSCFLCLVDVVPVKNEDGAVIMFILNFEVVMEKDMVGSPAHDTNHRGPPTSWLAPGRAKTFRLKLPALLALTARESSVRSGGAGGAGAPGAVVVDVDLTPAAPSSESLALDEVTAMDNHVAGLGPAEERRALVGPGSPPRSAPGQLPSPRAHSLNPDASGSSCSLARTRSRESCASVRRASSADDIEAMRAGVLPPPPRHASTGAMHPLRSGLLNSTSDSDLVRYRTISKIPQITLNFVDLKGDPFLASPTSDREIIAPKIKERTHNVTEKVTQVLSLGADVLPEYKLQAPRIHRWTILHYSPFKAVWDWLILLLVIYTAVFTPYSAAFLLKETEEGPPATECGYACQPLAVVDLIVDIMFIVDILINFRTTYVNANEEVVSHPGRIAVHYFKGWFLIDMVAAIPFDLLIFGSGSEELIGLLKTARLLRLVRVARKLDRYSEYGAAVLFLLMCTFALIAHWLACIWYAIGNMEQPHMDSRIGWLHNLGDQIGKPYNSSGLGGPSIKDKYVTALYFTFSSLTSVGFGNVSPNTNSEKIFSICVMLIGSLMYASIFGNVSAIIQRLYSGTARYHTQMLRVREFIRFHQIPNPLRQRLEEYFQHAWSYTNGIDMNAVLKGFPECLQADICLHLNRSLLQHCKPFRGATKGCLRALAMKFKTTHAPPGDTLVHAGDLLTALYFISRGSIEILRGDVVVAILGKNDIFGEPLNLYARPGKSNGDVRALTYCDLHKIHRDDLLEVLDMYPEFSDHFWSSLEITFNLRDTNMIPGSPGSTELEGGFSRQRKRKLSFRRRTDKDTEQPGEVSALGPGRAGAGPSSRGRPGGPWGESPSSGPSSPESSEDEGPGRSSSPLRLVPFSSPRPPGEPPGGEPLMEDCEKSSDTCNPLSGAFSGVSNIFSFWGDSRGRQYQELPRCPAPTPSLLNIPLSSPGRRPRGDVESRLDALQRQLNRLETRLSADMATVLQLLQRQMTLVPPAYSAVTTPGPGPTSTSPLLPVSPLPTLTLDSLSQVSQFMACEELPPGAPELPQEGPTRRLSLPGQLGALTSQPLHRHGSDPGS
row,SMILES,"hERG current change (%, negative = inhibition) at 10uM"
1,CS(=O)(=O)Nc1ccc(C2=NN(S(C)(=O)=O)C(c3ccccc3)C2)cc1 (stereo not shown),-73.6%
2,CCCNC(=O)c1c(C)cc(=O)oc1C,-6.11%
3,CC(C(=O)NC1CCCC1)N(C(=O)CS(=O)CC(=O)Nc1ccc(F)cc1)c1ccc2c(c1)OCCO2 (stereo not shown),-3.58%
4,Cc1nn2c(-c3cccc(NC(=O)CSc4nc5ccccc5o4)c3)nnc2c2ccccc12,-70.8%
5,O=C(NCc1cccnc1)C(Cl)(Cl)Cl,0.208%
6,Br.COc1ccc(CNCc2ccc(F)cc2)c(OC)c1,-79%
7,CC(C)Cn1c(N2CCN(CC(=O)Nc3ccc(Cl)cc3)CC2)nc2ccccc21,-70.5%
8,OC(CNCc1ccccn1)c1ccccc1 (stereo not shown),-3.94%
9,O=C(COC(=O)C1CC2CCCC(C1)C2=O)NC(=O)c1ccc(OC(F)F)cc1 (stereo not shown),23.2%
10,CCOC(=O)N1CCC(NCCNC(=O)c2ccc(F)cc2)CC1.Cl,-25.2%
11,O=C(NCCC1=CCCCC1)c1cc(-c2ccncc2)nc2ccccc12,6.78%
12,COc1ccc(CNC(=O)N2CCN(c3ccc(F)cc3)CC2)cc1,-6.24%
13,CCOC(=O)N1CCN(S(=O)(=O)c2cc(-c3nn4c(C)nnc4c4ccccc34)ccc2C)CC1,-29%
14,CN(C)c1ccc(C2(O)C(=O)c3ccccc3C2=O)cc1,23.4%
15,O=C(Nc1nc2ccccc2[nH]1)c1ccc(Cl)c([N+](=O)[O-])c1,0.857%
16,CCN(CC)CCCNC(=O)c1cc2c(-c3ccc(Cl)cc3)nn(C)c2s1,-59.9%
17,CS(=O)(=O)c1ccc(C(=O)NCc2ccccc2F)cc1,6.24%
18,O=[N+]([O-])c1cc(CN2CCN(c3ccccc3)CC2)c(O)c2ncccc12,-7.8%
19,CN(Cc1ccc(OCC(O)CN(C)Cc2ccccc2)cc1)Cc1nccn1C (stereo not shown),-4.14%
20,CCN(C(=O)COC(=O)c1cccnc1Nc1cccc(C(F)(F)F)c1)C1CCS(=O)(=O)C1 (stereo not shown),-51%
21,COc1ccccc1C(=O)C1CCCN(Cc2cn[nH]c2C2CCCCC2)C1 (stereo not shown),-31.5%
22,Cc1ccc(NC(=S)NC2CC3CCCC(C2)N3Cc2cccs2)cc1 (stereo not shown),-56.5%
23,O=C(Nc1cccc(C(F)(F)F)c1)C1CCCN1S(=O)(=O)c1cccc2cccnc12 (stereo not shown),-12.4%
24,Cc1ncc([N+](=O)[O-])n1CC(=O)NCc1ccccc1,16%
25,CCC(C)NC(=O)C1CCC(CNS(=O)(=O)c2ccc3c(c2)N(C(C)=O)CCO3)CC1 (stereo not shown),6.84%
26,CC(C)OCCCNC(=O)COc1ccc2oc3c(c2c1)CCCC3,-4.97%
27,COc1cc(CNCCO)cc(Br)c1OCc1ccccc1.Cl,-25.4%
28,CN(C)S(=O)(=O)N1CCN(CC(=O)Nc2cc(Cl)ccc2Cl)CC1,-50.8%

row,SMILES,"hERG current change (%, negative = inhibition) at 10uM"
1,COc1ccc(-c2nn(-c3ccccc3)cc2C2CC(c3cccs3)=NN2C(=O)CCCC(=O)O)cc1 (stereo not shown),17.9%
2,Cc1ccc(C2(CCNCc3ccc(N(C)C)cc3)CCOC(C(C)C)C2)cc1 (stereo not shown),-64.1%
3,Cc1ccccc1C1=NCC(=S)Nc2ccc(Cl)cc21,0.98%
4,COc1ccc(C2NC(=O)Cc3cc(OC)c(OC)cc32)cc1OC (stereo not shown),5.46%
5,CN(c1ccc(OCC(=O)N2CCN(C/C=C/c3ccccc3)CC2)cc1)S(=O)(=O)c1cccs1.Cl,-30.6%
6,Cc1ccccc1OCC(=O)NCC(c1ccco1)N1CCCCC1 (stereo not shown),-31.4%
7,C=CCn1c(SCC(=O)N2CCN(CCO)CC2)nc2sc3c(c2c1=O)CCC3,-20.9%
8,CC(C)c1nc(N2CCN(C(=O)c3ccco3)CC2)c(C#N)c2c1COC(C)(C)C2,-71.5%
9,COc1ccc(-c2nn(CCC#N)cc2C(=O)Nc2ccccc2)cc1OC,-6.03%
10,O=C(N/N=C/c1cccc([N+](=O)[O-])c1)C1CC(=O)N(c2ccc(F)cc2)C1 (stereo not shown),-65.8%
11,O=C(NC1C2CC3CC(C2)CC1C3)c1ccc(N2CCNCC2)c([N+](=O)[O-])c1 (stereo not shown),-18%
12,COc1ccccc1C(=O)C1CCCN(C(=O)c2cccc(Cn3cccn3)c2)C1 (stereo not shown),-13%
13,COc1ccc(Nc2c3c(nc4ccccc24)CCC3)cc1.Cl,-70.9%
14,CCn1cc(CN2CCC(n3nccc3NC(=O)Cc3ccccc3)CC2)cn1,7.27%
15,CC1C(=O)N2CCCc3cc(S(=O)(=O)N(C)Cc4ccccc4)cc1c32 (stereo not shown),-14.7%
16,COc1ccc(OC)c(CN2CCN(C(=O)c3cccc(S(=O)(=O)Nc4ccc(C)cc4)c3)CC2)c1,-34.6%
17,CCOc1ccc(-c2nc(N)ncc2Oc2cccc(OC)c2)c(O)c1,6.7%
18,CCCCn1c(=O)[nH]c(=O)c2c1nc(-c1cc(Cl)c(OC)c(OC)c1)n2C,16.2%
19,O=C(NCCN1C(=O)S/C(=C\c2cccs2)C1=O)c1ccc(=O)[nH]c1,-15.5%
20,COC(=O)c1ccccc1N/C=C/C(=O)c1ccc(Br)cc1,16.1%
21,Cc1ccc2nc(C)cc(Nc3ccc([N+](=O)[O-])cc3)c2c1,-14.4%
22,CCc1nc(C)c(C(=O)N2CCCC(C(=O)Nc3cccc(-c4cccc(C)c4)c3)C2)o1 (stereo not shown),-42.5%
23,Cc1nc(N2CCN(Cc3ccccc3)CC2)c(C#N)c2c1COC(C)(C)C2,-5.21%
24,CCC(=O)Nc1c2c(nn1-c1ccc(OC)cc1)CS(=O)C2 (stereo not shown),9.94%
25,O=C1CC(c2ccccc2)CC(O)=C1C=NC1CCCC1 (stereo not shown),-5.2%
26,O=[N+]([O-])c1cccc(S(=O)(=O)N/N=C/c2ccc(O)cc2)c1,1.14%
27,CCn1c(=O)c2sccc2n2c(CCCC(=O)N3CCN(c4ccccn4)CC3)nnc12,-17.6%
